Results from PubChem BioAssay AID1274 (Emory University Molecular Libraries Screening Center, 2008).
In all, about 220,000 compounds went through this assay and about 1,100 (0.5%) were called active.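 How the source made its calls: active means inhibition above about 30% (limit read from the data); inactive means the rest.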 The entries come from a sample that favours actives as a whole.

The compounds below were run against Neutrophil cytosol factor 1 (Homo sapiens) (UniProt P14598) (assay: blockers of p47phox binding to p22phox – biochemical, uHTS, NADPH oxidase regulatory subunit, primary screen (AID 1274;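 further: 0% = p47phox with labelled peptide and 100% = labelled peptide alone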)). Details: p47phox/p22phox peptide binding, fluorescence polarization, 2 h; at 24.7 µM; hits give high values.
Chain of Neutrophil cytosol factor 1 (Homo sapiens) (P14598 whole entry, looked up): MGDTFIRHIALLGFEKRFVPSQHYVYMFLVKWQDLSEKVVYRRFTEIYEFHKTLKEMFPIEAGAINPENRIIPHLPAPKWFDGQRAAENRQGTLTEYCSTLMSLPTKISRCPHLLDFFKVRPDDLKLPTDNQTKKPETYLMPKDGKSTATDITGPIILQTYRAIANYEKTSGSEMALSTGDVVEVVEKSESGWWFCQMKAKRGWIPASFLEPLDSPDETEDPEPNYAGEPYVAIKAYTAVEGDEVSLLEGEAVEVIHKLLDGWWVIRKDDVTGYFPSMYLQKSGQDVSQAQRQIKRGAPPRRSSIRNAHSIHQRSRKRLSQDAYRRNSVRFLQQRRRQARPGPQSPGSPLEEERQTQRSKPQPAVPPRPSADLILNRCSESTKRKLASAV

inhibition, active:
COc1ccc2oc(-c3cccc(NC(=O)CSc4ccc(Cl)cc4)c3)nc2c1 152%
CCCCN=C1C([N+](=O)[O-])=CC=C2C1=NC1(CCCCC1)N2O 103%
CCc1ccc(-c2nn(-c3ccccc3)cc2CSC(=N)N)cc1 51%
COc1ccc(N2C(=O)CNC2=S)cc1 41.5%
O=[N+]([O-])C(=c1ccc2c(c1)N1C3=C(CCCC3)CC3CCCCC31N=2)[N+](=O)[O-] (centres undefined) 32.3%
CCN(CC)CCCN=Cc1c(O)n(-c2ccc(C)cc2)c(=O)c2ccccc12 111%
O=[N+]([O-])c1ccc(N=Cc2c(O)ccc3ccccc23)cc1 64.5%
C[N+](C)(C)CCNC(=O)c1c(O)c2c([nH]c1=O)CCCC2 31.8%
Cn1cnnc1SCC(=O)Nc1ccc(N2CCOCC2)cc1 50%
O=C(CCc1ccccc1)Nc1ncc([N+](=O)[O-])s1 41.8%
S=c1[nH]nc(NCCc2ccccc2)s1 35.4%

inhibition, inactive:
COc1ccc(F)cc1S(=O)(=O)N1CCCCC1 -2.33%
CCCNC(=S)N1CCCC(c2nc3ccccc3[nH]2)C1 (centres undefined) -3.87%
COc1ccc(N2C(=O)C(Cc3ccccc3)NC2=S)cc1 (centres undefined) -10.2%
O=C(COc1ccc([N+](=O)[O-])cc1Cl)Nn1cnnc1 -5.37%
Fc1ccccc1Cn1cnc(NC(=S)NCCc2ccccc2)n1 5.03%
COc1ccc(/C=C/C(=O)OCC(=O)NCc2cccs2)cc1OC -9.49%
O=C(Nc1ccc(S(=O)(=O)Nc2ncccn2)cc1)c1cncc(Br)c1 -1.88%
CN(C)C(=O)CSc1n[nH]c(-c2ccco2)n1 -9.79%
CCc1ccccc1NC(=O)CSc1nnc(CCNC(=O)OC(C)(C)C)o1 -6.69%
O=C(O)C1CCN(C(=O)c2cc(F)cc3c2OCOC3)CC1 -5.96%
C=CCN1C=C2C(=O)C(C)(OC(=O)CCc3ccccc3)C(=O)C=C2C=C1c1ccc(C#N)cc1 (centres undefined) -11.9%
CC(=O)NC(CC(=O)Nc1nccs1)c1ccccc1 (centres undefined) 1.69%
COc1ccccc1CC(=O)Nc1ccc(F)cc1F 6.55%
O=C(NCc1ccco1)C1CCCN1S(=O)(=O)c1ccccc1C(F)(F)F (centres undefined) -2.26%
CC(C)Cc1nn2c(=O)cc(O)nc2s1 -2.97%
O=C1/C(=C/c2coc3ccc(O)cc3c2=O)SC(=S)N1c1ccccc1 -31.6%
Nc1nnnn1/N=C/c1cccs1 -3.56%
OC(CN1C2=NCCCN2c2ccccc21)c1ccc(Br)cc1 (centres undefined) -5.7%
Cc1ccc(SCC(=O)c2cc(C)c(OC(=S)N(C)C)c(C)c2)cc1 -4.09%
Cc1ccnc(Nc2nc3ccccc3s2)n1 -4.23%
Cc1cc(C)n(Cc2cnc(N3CCOCC3)s2)n1 -9.55%
CCOC(=O)N1CCN(C(c2cccnc2)c2ccc3cccnc3c2O)CC1 (centres undefined) 6.02%
O=C(Nc1ccc2c(c1)OCCO2)c1ccoc1 -11.2%
COc1ccc(N2C(=O)CC(SC(C)C)C2=O)cc1 (centres undefined) -5.28%
CCn1c(SCc2ccc(C)cc2)nnc1-c1nn(-c2ccccc2)ccc1=O -13%
NC(N)=N/N=C/c1ccc(Cl)c([N+](=O)[O-])c1 3.52%
Oc1ccc(N2CCN(C(=S)NCc3ccccc3)CC2)cc1 -4.47%
COc1ccc(-c2ccnc(SCC(=O)N3CCOCC3)n2)cc1 -7.88%
CCN(CC)CCn1cnc2c1c(=O)n(CCOC(=O)c1cc(OC)c(OC)c(OC)c1)c(=O)n2C -17%
CCOC(=O)Cn1nnnc1C 6.81%
CCn1c(SCC(=O)N/N=C/c2ccncc2)nc2ccccc21 3.59%
O=C(Cc1cccc2ccccc12)Nc1ccc2oc(-c3ccccc3)nc2c1 -10.3%
Cc1ccc(S(=O)(=O)NCC(C)NS(C)(=O)=O)cc1 (centres undefined) 4.29%
COc1cccc(-n2c(SCC(=O)c3c[nH]c4ccccc34)nc3ccccc3c2=O)c1 -14.5%
CCOC(=O)N1CCN(CCC(=O)Nc2cc(OC)ccc2OC)CC1 3.79%
Cc1ccc2c(CC(=O)NCc3cccs3)coc2c1 -14.7%
O=C(CSC(=S)N1CCCCC1)c1c(F)cccc1F -20.4%
O=c1[nH]n2c(=O)c3c([nH]c2c1N=Nc1ccccc1)CCC3 5.2%
